The source of these data is PubChem BioAssay.

Experiment [1] in a line: EMT-state selective cytotoxicity in co-culture – imaging, PC-3E GFP, TEM4-18 mCherry, primary screen (AID 1345086;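 active = compounds killing one labelled cell type while sparing the other, by normalised counts and ratio limits, not self-fluorescent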;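 for all read-outs here: cells exposed to compound for 72 h before imaging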;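 for red/green cell ratio (normalised): normalised mesenchymal count divided by normalised epithelial count so high means epithelial killing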). The conditions noted are these: PC-3E GFP / TEM4-18 mCherry co-culture, imaging cell counts, at 1 µM; for red/green cell ratio (normalised): actives lie on both sides, counts scaled to control wells, 1 = unselective.
Experiment [2] in a line: viability loss with induced miR-34 in A549 – imaging, A549 dox-inducible miR-34, nuclei and caspase counts, primary screen (AID 1347080). The conditions noted are these: A549 miR-34 inducible, Hoechst nuclei count, 48 h.
Setting [3] is: measured here: epithelial PC-3E GFP cell survival.
Setting [4] is: measured here: mesenchymal TEM4-18 mCherry cell survival.
[5] abbreviates: stronger effect = lower value, cell number ratio, induced over uninduced.
The mark [6] stands for this setting: measured here: relative caspase fold change +Dox/-Dox.
[7] abbreviates: measured here: total cells with miR-34 induction, stronger effect = lower value.
Setting [8] is: measured here: total cells without miR-34 induction.

Several values for one entry are separate records, joined by “and”; a condition that tells them apart may be missing. Equal values may be shown once. Activity calls are given as the source filed them.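 Rule for the calls, unless noted: active = compounds whose cell count with miR-34 switched on is under 0.7 times the count with it off; inactive = the rest.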

For `Cc1cc(CC(C)CC(C)(C)C)n(O)c(=O)c1` (stereo not given) (tested in a mixture with another compound), the red/green cell ratio (normalised) in experiment [1] is 0.92 (inactive). Also, the figures for the normalised cell number in experiment [1] (setting [3]) and in experiment [1] (setting [4]) were 1.04 and 0.95, respectively. Further, the fold change in experiment [2] (setting [5]) was 1.25 (inactive) and 1.02 (inactive); in experiment [2] (setting [6]), 0.741 and 0.825. For the same molecule, the cell count in experiment [2] (setting [7]) was 2940 and 2820; in experiment [2] (setting [8]), 2360 and 2770.
Turning to `C[C@@H]1CC2C3CCC4=CC(=O)C=C[C@]4(C)[C@@]3(F)[C@@H](O)C[C@]2(C)[C@H]1C(=O)CO` (stereo not given in full), the red/green cell ratio (normalised) in experiment [1] was 1.08 (inactive). Also, the figures for the normalised cell number in experiment [1] (setting [3]) and in experiment [1] (setting [4]) were 1.08 and 1.16, respectively. For the same molecule, the fold change is 0.893 (inactive) and 0.821 (inactive) in experiment [2] (setting [5]); 0.943 and 1.01 in experiment [2] (setting [6]). The cell count in experiment [2] (setting [7]) was 6390 and 5470; in experiment [2] (setting [8]), 7160 and 6670.
Regarding `O=C(O)CCCN1CCN([C@H](c2ccccc2)c2ccc(Cl)cc2)CC1`, the red/green cell ratio (normalised) in experiment [1] was 0.97 (inactive). The normalised cell number was 1.14 in experiment [1] (setting [3]) and 1.11 in experiment [1] (setting [4]). Also, the figures for the fold change in experiment [2] (setting [5]) and in experiment [2] (setting [6]) were 0.876 (inactive) and 0.778, respectively. Moreover, the cell count came out at 8580 in experiment [2] (setting [7]) and 9800 in experiment [2] (setting [8]).
Take `NC(=O)c1ncn(C2O[C@H](CO)[C@@H](O)[C@H]2O)c1N` (stereo not given in full): the red/green cell ratio (normalised) in experiment [1] was 0.89 (inactive). In addition, the normalised cell number came out at 1.13 in experiment [1] (setting [3]) and 1 in experiment [1] (setting [4]). The fold change was 0.937 (inactive) in experiment [2] (setting [5]) and 0.793 in experiment [2] (setting [6]). In addition, the cell count in experiment [2] (setting [7]) came out at 9050; in experiment [2] (setting [8]), 9660.
Turning to `Cc1oc(=O)oc1CN1CCN(c2cc3c(cc2F)c(=O)c(C(=O)O)c2n3C(C)C2)CC1` (stereo not given), in experiment [1], the red/green cell ratio (normalised) is 0.94 (inactive). The normalised cell number in experiment [1] (setting [3]) turned out to be 0.97; in experiment [1] (setting [4]), 0.91. The fold change in experiment [2] (setting [5]) was 0.994 (inactive); in experiment [2] (setting [6]) it was 0.87. The cell count in experiment [2] (setting [7]) was determined as 9060; in experiment [2] (setting [8]) it was 9120.
Consider `N[C@@H](CO)c1ccccc1`, for which, in experiment [1], the red/green cell ratio (normalised) was 0.91 (inactive). Moreover, the normalised cell number in experiment [1] (setting [3]) was 0.97; in experiment [1] (setting [4]), 0.88. Also, the values for the fold change in experiment [2] (setting [5]) and in experiment [2] (setting [6]) were 0.995 (inactive) and 0.434, respectively. Further, the cell count turned out to be 5440 in experiment [2] (setting [7]) and 5460 in experiment [2] (setting [8]).
Consider `CC(=O)OCC(=O)[C@@]1(O)CCC2C3CCC4=CC(=O)C=C[C@]4(C)[C@@]3(Cl)[C@@H](Cl)C[C@@]21C` (stereo not given in full), for which the red/green cell ratio (normalised) in experiment [1] is 1 (inactive). The normalised cell number in experiment [1] (setting [3]) and in experiment [1] (setting [4]) was 1.2 each time. Also, the fold change in experiment [2] (setting [5]) is 0.864 (inactive); in experiment [2] (setting [6]), 1.22. Also, the cell count in experiment [2] (setting [7]) turned out to be 6210; in experiment [2] (setting [8]), 7190.
Consider `Cc1cc2nc3c(=O)[nH]c(=O)nc-3n(C[C@@H](O)[C@@H](O)[C@@H](O)COP(=O)(O)O)c2cc1C`, for which, in experiment [1], the red/green cell ratio (normalised) is 1.01 (inactive). Further, the results for the normalised cell number in experiment [1] (setting [3]) and in experiment [1] (setting [4]) were 1.03 and 1.04, respectively. For the same molecule, the fold change is 0.895 (inactive) in experiment [2] (setting [5]) and 1.15 in experiment [2] (setting [6]). For the same molecule, the values for the cell count in experiment [2] (setting [7]) and in experiment [2] (setting [8]) were 8530 and 9530, respectively.
As to `CC(=O)[C@H]1CCC2C3CC=C4C[C@@H](OC(=O)CCC(=O)O)CC[C@]4(C)C3CC[C@@]21C` (stereo not given in full), the red/green cell ratio (normalised) in experiment [1] is 0.87 (inactive). Also, the normalised cell number turned out to be 1.07 in experiment [1] (setting [3]) and 0.93 in experiment [1] (setting [4]). Besides, the fold change in experiment [2] (setting [5]) is 0.903 (inactive); in experiment [2] (setting [6]), 0.914. Moreover, the cell count in experiment [2] (setting [7]) was 8450; in experiment [2] (setting [8]), 9360.
As to `CCCCCOC(=O)Nc1nc(=O)n(C2O[C@H](C)[C@@H](O)[C@H]2O)cc1F` (stereo not given in full), in experiment [1], the red/green cell ratio (normalised) is 1.41 (inactive). In addition, the normalised cell number in experiment [1] (setting [3]) turned out to be 0.48; in experiment [1] (setting [4]), 0.68. For the same molecule, the fold change is 0.954 (inactive) in experiment [2] (setting [5]) and 0.897 in experiment [2] (setting [6]). In addition, the cell count worked out at 8840 in experiment [2] (setting [7]) and 9270 in experiment [2] (setting [8]).
